Here are results for eleven compounds from PubChem BioAssay (EPA / NIEHS).

Assay [1] in a line: ATG_NFI_CIS: Attagene CIS-FACTORIAL HepG2 Assay for human Nuclear Factor I (NFI) (AID 2282989). The note with it: HepG2 cis-regulatory reporter, NFI response element transcription; actives raise or lower the signal. Summed up: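 Cells: human liver HepG2, transiently transfected with promoter-regulated reporter transcription units. Exposure 24 h. Detection: fluorescent RT-PCR products separated by capillary electrophoresis, normalised to DMSO negative control.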

Assay [2] addresses Myc proto-oncogene protein (Homo sapiens) (UniProt P01106). The experiment in a line: ATG_Myc_CIS: Attagene CIS-FACTORIAL HepG2 Assay for human Myelocytomatosis (Myc) Proto-Oncogene Transcription Factor (AID 2282990). The note with it: HepG2, Attagene cis-reporter transcription factor activity; actives raise or lower the signal. Summed up:
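Multiplexed cis-reporter transcription in HepG2 cells after 24 h chemical treatment. Reporter mRNA measured by RT-PCR and capillary electrophoresis fluorescence; activity fitted bidirectionally against DMSO control.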

A short description of assay [3]: ATG_NF_kB_CIS: Attagene CIS-FACTORIAL HepG2 Assay for human Nuclear Factor Kappa B (NF-kB) (AID 2282991). The conditions noted are these: HepG2 Attagene cis-factorial NF-kB reporter mRNA; actives raise or lower the signal. Summed up:
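HepG2 cells transiently transfected with multiplexed cis-element reporter units measuring endogenous transcription factor activity; reporter mRNA read 24 h after dosing by RT-PCR, fluorescent labelling, HpaI digestion and capillary electrophoresis. Bidirectional fit against DMSO baseline.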

Assay [4] is described as follows: ATG_NRF2_ARE_CIS: Attagene CIS-FACTORIAL HepG2 Assay for human Nuclear Factor Erythroid 2 Related Factor 2 (NFR2) response to Antioxidant Response Elements (ARE) (AID 2282992). The conditions noted are these: HepG2 Attagene ARE/NRF2 reporter, transcription factor activity; actives raise or lower the signal. Summed up: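 Using transiently transfected HepG2 cells exposed for 24 h, reporter mRNA levels were determined by RT-PCR with fluorescent primer extension and capillary electrophoresis, analysed for gain or loss of signal against DMSO.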

The nature of assay [5]: ATG_Oct_MLP_CIS: Attagene CIS-FACTORIAL HepG2 Assay for human Octamer-Binding Transcription Factor (Oct) (AID 2282993). The conditions noted are these: HepG2 Attagene cis-factorial Oct reporter, mRNA; actives raise or lower the signal. Summed up:
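HepG2, transient MRTU transfection, cis promoter elements; 24 h dosing; RT-PCR/CE fluorescence read-out of reporter mRNA; fit both directions vs DMSO.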

In assay [6] the target is Cellular tumor antigen p53 (Homo sapiens) (UniProt P04637). The experiment in a line: ATG_p53_CIS: Attagene CIS-FACTORIAL HepG2 Assay for human p53 Transcription Factor (AID 2282994). The conditions noted are these: HepG2 p53 cis-element reporter, Attagene mRNA; actives raise or lower the signal. In a few lines:
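In HepG2 cells, reporter transcription units under cis-regulatory promoters were transiently introduced. Following 24 h treatment, RNA was processed to labelled, digested cDNA fragments read by capillary electrophoresis; fitting was bidirectional versus DMSO.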

In assay [7] the target is human Peroxisome Proliferator-activated Receptor alpha (PPARa), PPARA (gene 5465) (UniProt Q07869). The experiment in a line: ATG_PPARa_TRANS: Attagene TRANS-FACTORIAL HepG2 Assay for human Peroxisome Proliferator-activated Receptor alpha (PPARa) (AID 2283001; active means hit-call score of the fitted dose curve at least 0.9, where 1 is the maximum). In a few lines: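 Exposure: 24 h, transiently transfected HepG2 cells. Endpoint: GAL4-UAS reporter mRNA, RT-PCR with capillary electrophoresis fluorescence. Baseline: DMSO; increases fitted.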
Chain of human Peroxisome Proliferator-activated Receptor alpha (PPARa), PPARA (gene 5465) (Q07869 whole entry, looked up, the tested form may be a part): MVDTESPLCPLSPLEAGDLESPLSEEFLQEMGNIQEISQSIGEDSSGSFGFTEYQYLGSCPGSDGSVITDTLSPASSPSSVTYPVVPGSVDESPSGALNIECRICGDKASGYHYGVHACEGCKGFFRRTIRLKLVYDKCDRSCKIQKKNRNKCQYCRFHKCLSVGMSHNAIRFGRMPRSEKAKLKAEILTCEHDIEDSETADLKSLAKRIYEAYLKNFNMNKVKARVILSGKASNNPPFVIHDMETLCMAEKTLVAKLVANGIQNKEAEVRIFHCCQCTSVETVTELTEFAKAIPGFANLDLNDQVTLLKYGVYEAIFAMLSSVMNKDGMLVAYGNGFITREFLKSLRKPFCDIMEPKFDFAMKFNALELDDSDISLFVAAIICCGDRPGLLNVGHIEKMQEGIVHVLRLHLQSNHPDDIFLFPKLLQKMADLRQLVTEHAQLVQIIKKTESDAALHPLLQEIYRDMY

For assay [8], the target named is human Peroxisome Proliferator-activated Receptor delta (PPARd), PPARD (gene 5467) (UniProt Q03181). The experiment in a line: ATG_PPARd_TRANS: Attagene TRANS-FACTORIAL HepG2 Assay for human Peroxisome Proliferator-activated Receptor delta (PPARd) (AID 2283002; active means hit-call score of the fitted dose curve at least 0.9, where 1 is the maximum). In a few lines:
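Multiplexed trans-activation format: HepG2 liver cells expressing exogenous NR-Gal4 chimeras and GAL4-UAS reporters were exposed for 24 h. Reporter mRNA was detected by RT-PCR with capillary electrophoresis fluorescence; activity fitted as gain of signal relative to DMSO.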

In assay [9] the target is Nuclear receptor subfamily 1 group I member 2 (Homo sapiens) (UniProt O75469). The experiment in a line: ATG_PXR_TRANS: Attagene TRANS-FACTORIAL HepG2 Assay for human Pregnane X Receptor (PXR) (AID 2283008; active means hit-call score of the fitted dose curve at least 0.9, where 1 is the maximum). Summed up:
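Multiplexed TRANS reporter panel in HepG2; this component tracks PXR-Gal4-driven reporter mRNA after 24 h dosing, measured by RT-PCR with capillary electrophoresis fluorescence, fitted against DMSO.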

For assay [10], the target named is human RAR-related Orphan Receptor beta (RORb), RORB (gene 6096) (UniProt Q92753). In words: ATG_RORb_TRANS: Attagene TRANS-FACTORIAL HepG2 Assay for human RAR-related Orphan Receptor beta (RORb) (AID 2283010; active means hit-call score of the fitted dose curve at least 0.9, where 1 is the maximum). In a few lines: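 Multiplexed transcription-factor reporter assay: HepG2 cells transiently carrying NR-Gal4/GAL4-UAS constructs, 24 h treatment, mRNA quantified by RT-PCR plus capillary electrophoresis fluorescence; activity scored as induction over DMSO.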
Chain of human RAR-related Orphan Receptor beta (RORb), RORB (gene 6096) (Q92753 whole entry, looked up, the tested form may be a part): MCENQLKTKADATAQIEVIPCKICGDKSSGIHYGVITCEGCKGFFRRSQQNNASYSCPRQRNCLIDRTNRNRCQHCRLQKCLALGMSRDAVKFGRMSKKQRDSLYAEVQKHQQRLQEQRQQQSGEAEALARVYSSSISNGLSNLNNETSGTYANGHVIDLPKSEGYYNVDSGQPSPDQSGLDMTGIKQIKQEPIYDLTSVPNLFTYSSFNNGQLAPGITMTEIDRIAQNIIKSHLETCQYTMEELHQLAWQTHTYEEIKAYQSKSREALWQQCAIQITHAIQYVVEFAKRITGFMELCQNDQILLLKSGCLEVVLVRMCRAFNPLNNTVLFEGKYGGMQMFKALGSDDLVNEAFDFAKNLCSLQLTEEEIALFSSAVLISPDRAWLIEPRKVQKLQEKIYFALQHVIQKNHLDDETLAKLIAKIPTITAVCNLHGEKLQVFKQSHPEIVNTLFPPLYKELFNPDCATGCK

Assay [11] deals with human RAR-related Orphan Receptor gamma (RORg), RORC (gene 6097) (UniProt P51449). In words: ATG_RORg_TRANS: Attagene TRANS-FACTORIAL HepG2 Assay for human RAR-related Orphan Receptor gamma (RORg) (AID 2283011; active means hit-call score of the fitted dose curve at least 0.9, where 1 is the maximum;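 on AC50: potency for induction of reporter transcripts above DMSO so activators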). In a few lines:
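Reporter transcripts from a transfected RORg-GAL4 chimera in HepG2 cells were quantified 24 h after dosing by RT-PCR, 6-FAM labelling, HpaI digestion and capillary electrophoresis; increases over DMSO baseline were fitted.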

Assay [12] addresses Peroxisome proliferator-activated receptor gamma (Homo sapiens) (UniProt P37231). The experiment in a line: ATG_PPARg_TRANS: Attagene TRANS-FACTORIAL HepG2 Assay for human Peroxisome Proliferator-activated Receptor-gamma (PPARg) (AID 2283007; active means hit-call score of the fitted dose curve at least 0.9, where 1 is the maximum). Summed up:
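HepG2 cells transiently transfected with multiplexed GAL4-UAS reporter units and exogenous chimeric NR-Gal4 proteins; reporter mRNA quantified after 24 h compound exposure by RT-PCR, fluorescent labelling, HpaI digestion and capillary electrophoresis; gain-of-signal fitted versus DMSO baseline.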

Results filed as inconclusive are left out. Activity calls are given as the source filed them. How the source made its calls, unless noted: active means hit-call score of the fitted dose curve at least 0.9, where 1 is the maximum; inactive means score below 0.9.

Chain of human Peroxisome Proliferator-activated Receptor delta (PPARd), PPARD (gene 5467) (Q03181 whole entry, looked up, the tested form may be a part): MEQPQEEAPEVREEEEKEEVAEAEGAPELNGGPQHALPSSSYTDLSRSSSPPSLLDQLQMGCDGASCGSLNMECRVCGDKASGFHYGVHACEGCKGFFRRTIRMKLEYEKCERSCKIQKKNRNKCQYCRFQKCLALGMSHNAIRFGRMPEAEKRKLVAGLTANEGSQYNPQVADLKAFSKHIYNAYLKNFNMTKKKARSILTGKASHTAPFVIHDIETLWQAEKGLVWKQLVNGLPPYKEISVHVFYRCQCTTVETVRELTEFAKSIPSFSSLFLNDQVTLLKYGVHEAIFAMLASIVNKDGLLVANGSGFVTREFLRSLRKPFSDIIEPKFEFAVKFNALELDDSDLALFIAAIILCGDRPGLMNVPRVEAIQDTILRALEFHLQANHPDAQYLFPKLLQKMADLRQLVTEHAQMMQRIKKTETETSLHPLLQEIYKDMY
Chain of Cellular tumor antigen p53 (Homo sapiens) (P04637 whole entry, looked up, the tested form may be a part): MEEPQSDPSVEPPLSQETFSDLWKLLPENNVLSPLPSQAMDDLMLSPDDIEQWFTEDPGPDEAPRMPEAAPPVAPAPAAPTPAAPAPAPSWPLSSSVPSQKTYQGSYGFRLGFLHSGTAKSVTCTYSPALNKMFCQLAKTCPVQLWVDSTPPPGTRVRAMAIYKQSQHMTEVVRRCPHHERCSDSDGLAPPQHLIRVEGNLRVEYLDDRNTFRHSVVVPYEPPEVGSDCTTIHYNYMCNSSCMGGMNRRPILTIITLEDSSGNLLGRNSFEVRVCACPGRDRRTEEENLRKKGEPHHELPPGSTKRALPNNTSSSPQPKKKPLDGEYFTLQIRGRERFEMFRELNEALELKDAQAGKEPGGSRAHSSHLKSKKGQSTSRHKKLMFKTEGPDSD
Chain of Peroxisome proliferator-activated receptor gamma (Homo sapiens) (P37231 whole entry, looked up, the tested form may be a part): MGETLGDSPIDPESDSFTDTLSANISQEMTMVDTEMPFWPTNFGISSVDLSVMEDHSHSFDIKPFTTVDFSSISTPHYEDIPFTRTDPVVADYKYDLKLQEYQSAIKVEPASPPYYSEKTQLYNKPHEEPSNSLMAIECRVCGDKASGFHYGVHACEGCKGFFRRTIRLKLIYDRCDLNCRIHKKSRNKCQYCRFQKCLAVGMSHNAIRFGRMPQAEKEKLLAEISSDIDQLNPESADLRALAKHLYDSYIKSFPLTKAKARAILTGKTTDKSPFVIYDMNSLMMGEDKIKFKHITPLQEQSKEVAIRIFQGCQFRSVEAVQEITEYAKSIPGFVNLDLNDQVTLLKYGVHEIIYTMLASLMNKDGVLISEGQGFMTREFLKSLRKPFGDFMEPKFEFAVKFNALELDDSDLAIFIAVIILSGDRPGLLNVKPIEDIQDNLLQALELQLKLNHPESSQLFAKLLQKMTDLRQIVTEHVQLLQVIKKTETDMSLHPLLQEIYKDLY
Chain of human RAR-related Orphan Receptor gamma (RORg), RORC (gene 6097) (P51449 whole entry, looked up, the tested form may be a part): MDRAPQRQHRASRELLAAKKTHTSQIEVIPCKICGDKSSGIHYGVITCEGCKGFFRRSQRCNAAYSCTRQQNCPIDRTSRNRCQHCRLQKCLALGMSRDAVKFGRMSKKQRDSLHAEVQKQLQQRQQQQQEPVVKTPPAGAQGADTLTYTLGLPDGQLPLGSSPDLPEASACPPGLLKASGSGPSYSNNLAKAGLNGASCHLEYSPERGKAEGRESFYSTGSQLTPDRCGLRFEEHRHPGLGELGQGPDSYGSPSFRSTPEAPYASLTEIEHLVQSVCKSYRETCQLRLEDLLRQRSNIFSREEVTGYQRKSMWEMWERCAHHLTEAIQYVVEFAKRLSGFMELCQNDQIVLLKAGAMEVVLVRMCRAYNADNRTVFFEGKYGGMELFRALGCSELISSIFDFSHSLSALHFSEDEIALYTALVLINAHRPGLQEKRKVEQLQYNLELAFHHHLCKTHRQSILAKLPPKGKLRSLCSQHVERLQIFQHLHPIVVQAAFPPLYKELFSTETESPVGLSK
Chain of Myc proto-oncogene protein (Homo sapiens) (P01106 whole entry, looked up): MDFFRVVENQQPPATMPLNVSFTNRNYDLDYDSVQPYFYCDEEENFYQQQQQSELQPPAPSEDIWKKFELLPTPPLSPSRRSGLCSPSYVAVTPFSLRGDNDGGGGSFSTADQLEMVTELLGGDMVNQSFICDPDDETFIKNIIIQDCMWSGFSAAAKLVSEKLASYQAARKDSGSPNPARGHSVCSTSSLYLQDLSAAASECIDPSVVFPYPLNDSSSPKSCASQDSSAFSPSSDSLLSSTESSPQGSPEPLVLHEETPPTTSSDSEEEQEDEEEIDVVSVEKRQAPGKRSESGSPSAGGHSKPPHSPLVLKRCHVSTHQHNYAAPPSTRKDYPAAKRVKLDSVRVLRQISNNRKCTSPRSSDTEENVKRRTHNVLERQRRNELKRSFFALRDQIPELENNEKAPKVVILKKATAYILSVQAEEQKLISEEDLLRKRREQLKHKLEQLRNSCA
Chain of Nuclear receptor subfamily 1 group I member 2 (Homo sapiens) (O75469 whole entry, looked up, the tested form may be a part): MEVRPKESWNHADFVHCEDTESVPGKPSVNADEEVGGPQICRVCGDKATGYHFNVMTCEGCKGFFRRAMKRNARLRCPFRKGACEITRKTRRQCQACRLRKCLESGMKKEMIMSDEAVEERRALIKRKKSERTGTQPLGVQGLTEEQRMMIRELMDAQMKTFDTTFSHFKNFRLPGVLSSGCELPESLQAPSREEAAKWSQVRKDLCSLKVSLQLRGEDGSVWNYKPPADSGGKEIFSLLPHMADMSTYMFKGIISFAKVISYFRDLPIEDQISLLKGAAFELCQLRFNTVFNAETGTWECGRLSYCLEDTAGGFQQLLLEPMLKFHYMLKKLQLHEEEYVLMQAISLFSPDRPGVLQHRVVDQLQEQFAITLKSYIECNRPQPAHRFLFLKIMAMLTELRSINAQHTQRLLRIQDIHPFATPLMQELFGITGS

As to `C=COCCOCCOCCOC=C`, the compound was classed as inactive in assay [1], in [2], in assay [3], in assay [4], in assay [5] and in [6]. Further, the compound was classed as inactive in assay [7], in assay [8] and in assay [9].

Take `O=c1[nH]nnc2ccccc12`: the outcome in assay [1], in [2], in assay [3], in assay [4], in assay [5] and in assay [6] was inactive. Further, the outcome in assay [7], in assay [8] and in [9] was inactive.

As for `Sc1nc(S)nc(S)n1`, the compound was called inactive in [1], in [2], in assay [3], in assay [4], in assay [5] and in [6]. In addition, the compound was called inactive in assay [7], in [8], in [9], in [10] and in assay [11].

Consider `C/C=C(\C)C(=O)OCc1ccccc1`, for which the result in [1], in assay [2], in [3], in assay [4], in assay [5] and in assay [6] was inactive. In addition, the result in assay [7], in [12], in [9] and in [11] was inactive.

By AC50 is commonly meant the concentration giving half of the maximal activity seen. For `O=C(O)CCCCC1CCSS1` (stereo not drawn), the compound was called inactive in assay [1], in assay [2], in assay [3], in assay [5], in assay [6] and in [7]. The result in assay [12], in assay [9], in [10] and in assay [11] was inactive. In assay [4], the concentration at half-maximal activity (AC50) was 40 µM (active).

Turning to `CCCCCCCCCCCCN`, the outcome in [1], in assay [2], in assay [5], in [6], in [7] and in assay [10] was inactive. The result in assay [11] was inactive. The concentration at half-maximal activity (AC50) in assay [3] was 15 µM (active); in [4], 17.8 µM (active).

With `c1cc(C(c2ccc(OCC3CO3)cc2)c2ccc(OCC3CO3)cc2)ccc1OCC1CO1` (stereo not drawn), the AC50 in assay [1] is 10.1 µM (active); in assay [3], 100 µM (active); in [5], 24.8 µM (active); in [6], 11.8 µM (active). Besides, the result in [2], in assay [4], in assay [7], in [8] and in assay [9] was inactive.

For the compound `C=C[C@@H](C)CCC=C(C)C`, the compound was classed as inactive in assay [1], in assay [2], in assay [3], in assay [4], in assay [5] and in assay [6]. In addition, the outcome in assay [7], in [8], in [9], in [10] and in [11] was inactive.

With `CCN(CC)CCOC(=O)c1ccc(N)cc1`, the result in assay [1], in assay [2], in assay [3], in [4], in assay [5] and in assay [6] was inactive. Further, the outcome in assay [7], in assay [12] and in [10] was inactive.

`O=Nc1ccc(Nc2ccccc2)cc1`: the concentration at half-maximal activity (AC50) in [1] is 56.4 µM (active); in assay [3] it was 12.1 µM (active); in [4] it was 7.16 µM (active); in [5], 33.4 µM (active); in assay [6], 54.3 µM (active); in assay [11] it was 40.4 µM (active). The call in [2], in [7], in [8], in assay [9] and in assay [10] was inactive.

For `COC(=O)Cc1cccc2ccccc12`, the call in [1], in assay [2], in [3], in assay [4], in [5] and in assay [6] was inactive. For the same compound, the compound was classed as inactive in [7], in assay [8] and in [9].
